Laboratory results taken from PubChem BioAssay (NCI).
Where “and” joins values, the source holds several entries; their conditions need not be identical. Equal values may be shown once. Compounds without any hit were thinned out: in the full panel of roughly 83,000, 20% have a hit.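 Percent growth is the endpoint: 0 to 100 indicates growth inhibition (40 means 60% inhibition), 0 means no net growth, and negative values indicate cell death.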 Values without a mark were called inactive. Calls of active or inactive are those of the source. The calls were made as follows: active = growth percent below 10; inactive = the rest.

How the values were obtained:
Assay in all cases: NCI-60 one-dose screen, 48 h (100 = growth as untreated, 0 = no growth, -100 = all killed)
Settings in all cases: 10 µM unless noted
T-47D breast = tested on: T-47D breast
BT-549 breast = tested on: BT-549 breast
MDA-MB-435 melanoma = tested on: MDA-MB-435 melanoma
SW-620 colon = tested on: SW-620 colon
MCF7 breast = tested on: MCF7 breast
HCT-116 colon = tested on: HCT-116 colon
HCC-2998 colon = tested on: HCC-2998 colon
KM12 colon = tested on: KM12 colon
MDA-MB-468 breast = tested on: MDA-MB-468 breast

Row | Structure (SMILES) | growth (T-47D breast) | growth (BT-549 breast) | growth (MDA-MB-435 melanoma) | growth (SW-620 colon) | growth (MCF7 breast) | growth (HCT-116 colon) | growth (HCC-2998 colon) | growth (KM12 colon) | growth (MDA-MB-468 breast)
1 | Cc1ccc(Nc2nnc(-c3c[nH]c4ccccc34)o2)c(C)c1 | 44.3% | 29.6% | -41.8% (active) | 30.9% | 14.3% | 1.32% (active) | -13.6% (active) | 7.83% (active) | -17% (active)
2 | CCCn1c(NC(=O)c2cccc(C(N)=O)c2)nc2ccc(CN3CCCCC3)cc21 | 107% | -48% (active) | 93.1% | 109% | 75.6% | 6.73% (active) | 107% | 24% | 109%
3 | Cc1nn(-c2ccccc2)c2nc(C)n(CC(=O)N/N=C/c3ccccc3O)c(=O)c12 | 16.1% | 37.2% | 34.7% | 18.9% | 7.8% (active) | 24.6% | 27.4% | 31% | -23.3% (active)
4 | Cc1ccc(C(=O)Nc2cc(-c3ccccc3)cc(C(F)(F)F)c2)cc1C#Cc1cnc2cccnn12 | 42.3% | 139% | 45.3% | 66.7% | 39.9% | 32.2% | 85.3% | 41.9% | 62.9%
5 | COc1cc(C2C(C(=O)OCc3ccccc3)=C(C)Nc3nc4ccccc4n32)cc(OC)c1OC (stereo unspecified) | 55.6% | 14.2% | -34.7% (active) | 31.4% | 7.08% (active) | 2.8% (active) | 27.8% | 38% | -38% (active)
6 | O=C(CSc1nnc(-c2ccc(-c3nc4ccc(Cl)cc4[nH]3)cc2)o1)Nc1ccc(Cl)cc1 | 47.5% | -9.75% (active) | 8.45% (active) | 4.33% (active) | 19.1% | 5.5% (active) | 67% | 18.8% | 72.4%
7 | Cc1ccc(/C=C/C(=O)c2ccc(S(=O)(=O)NCCNc3nc(N(C)C)nc(N4CCOCC4)n3)cc2)cc1 | 69.6% | 97.3% | 74.8% | 29.1% | 7.32% (active) | -21.6% (active) | 114% | 21.1% | 67.3%
8 | COc1ccc2oc(=O)c(-c3csc(N/N=C(\C)c4cc(OC)c(OC)c(OC)c4)n3)cc2c1 | 65.7% | 39% | 99.2% | 108% | 79.8% | 92.2% | 112% | 87.6% | 79.9%
9 | CS(=O)(=O)Nc1cccc(-n2cnc3cc(-c4ccc(O)cc4)ccc32)c1 | 49.1% | 49.9% | -37.6% (active) | 46.2% | 23.6% | 33.5% | 63.9% | 26.6% | 6.92% (active)
10 | CC(C)(C)c1ccc(OCc2nc3ccccc3n2-c2cccc(N)c2)cc1 | 32.3% and 99.1% | 73.6% and 115% | 70.5% and 102% | 77% and 116% | 32% and 92.1% | 56.8% and 104% | 81.9% and 107% | 54.5% and 105% | 69% and 96.4%
11 | O=C(CSc1nnc(-c2ccc(-c3nc4ccccc4[nH]3)cc2)o1)Nc1ccccc1 | 109% | 98.7% | 85.6% | 19.9% | 72.7% | 50.8% | 92.3% | 70.1% | 92.9%
12 | CCCSc1nnc(-c2sc3nc4ccccc4n3c2C)o1 | 102% | 157% | 105% | 108% | 90.3% | 106% | 112% | 101% | 88.9%
13 | COc1cc(/C=C/C(=O)c2cnn(-c3cc(=O)[nH]c4ccc(Br)cc34)c2C)cc(OC)c1OC | -47.3% (active) | -44.7% (active) | 0.423% (active) | -67.4% (active) | -46% (active) | -68.9% (active) | -96.8% (active) | -42.6% (active) | -80.6% (active)
14 | Nc1cc2ccccc2c(=O)n1NC(=O)c1ccc(Br)cc1 | 94.8% | 136% | 103% | 98.4% | 74.6% | 95.1% | 97.5% | 92.7% | -54.9% (active)
